Assay results as given in PubChem BioAssay (NCATS).
“And” between values parts separate entries of the source, which are not always exact repeats. Identical values can stand only once. Results filed as inconclusive are left out. Entries that show only a call come without a potency. The source made the active and inactive calls. Unless noted, calls follow the shape of the dose curve; as a rule, active = well fitted curve in the direction sought with a large enough effect; inconclusive = small, poorly fitted or top-dose-only effect, or another doubt; inactive = no such curve, though single readings can be large; an effect the other way counts as inactive or inconclusive.

Experiments:
[1] = target: DNA dC->dU-editing enzyme APOBEC-3G (Homo sapiens) (UniProt Q9HC16); assay: qHTS for inhibitors of Vif-A3G interactions: Validation (AID 588379)
DNA dC->dU-editing enzyme APOBEC-3G (Homo sapiens), sequence (Q9HC16 whole entry, looked up): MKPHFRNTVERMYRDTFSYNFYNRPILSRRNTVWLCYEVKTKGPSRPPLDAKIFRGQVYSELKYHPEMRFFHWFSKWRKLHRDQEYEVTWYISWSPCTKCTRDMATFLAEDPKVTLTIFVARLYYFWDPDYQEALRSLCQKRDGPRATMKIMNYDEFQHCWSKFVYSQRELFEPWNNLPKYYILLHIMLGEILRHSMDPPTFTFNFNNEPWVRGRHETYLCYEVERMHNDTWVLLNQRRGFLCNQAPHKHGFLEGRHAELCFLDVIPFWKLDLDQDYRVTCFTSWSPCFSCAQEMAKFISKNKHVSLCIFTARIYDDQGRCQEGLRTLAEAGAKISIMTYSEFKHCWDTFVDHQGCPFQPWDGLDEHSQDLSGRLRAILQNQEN
In short: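 Yellow fluorescence (Ex 488, Em 500-530) of Vif-coexpressing HeLa A3G-eYFP cells, scanned by Acumen cytometer, reports blocked A3G degradation. Cells plated at 700/well overnight at 37 deg C before compound addition, then a further overnight compound incubation at 37 deg C.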

[2] = target: Glucocorticoid receptor (Homo sapiens) (UniProt P04150); assay: qHTS assay for small molecule agonists of glucocorticoid receptor signaling (AID 588532; active = well fitted curve in the direction sought with a large enough effect in the signal ratio, with a control signal flat; the % refers to the signal ratio); settings: HeLa MMTV-bla, beta-lactamase ratio, agonist, 18 h; stronger effect = higher value; percent of dexamethasone control, DMSO zero
Glucocorticoid receptor (Homo sapiens), sequence (P04150 whole entry, looked up): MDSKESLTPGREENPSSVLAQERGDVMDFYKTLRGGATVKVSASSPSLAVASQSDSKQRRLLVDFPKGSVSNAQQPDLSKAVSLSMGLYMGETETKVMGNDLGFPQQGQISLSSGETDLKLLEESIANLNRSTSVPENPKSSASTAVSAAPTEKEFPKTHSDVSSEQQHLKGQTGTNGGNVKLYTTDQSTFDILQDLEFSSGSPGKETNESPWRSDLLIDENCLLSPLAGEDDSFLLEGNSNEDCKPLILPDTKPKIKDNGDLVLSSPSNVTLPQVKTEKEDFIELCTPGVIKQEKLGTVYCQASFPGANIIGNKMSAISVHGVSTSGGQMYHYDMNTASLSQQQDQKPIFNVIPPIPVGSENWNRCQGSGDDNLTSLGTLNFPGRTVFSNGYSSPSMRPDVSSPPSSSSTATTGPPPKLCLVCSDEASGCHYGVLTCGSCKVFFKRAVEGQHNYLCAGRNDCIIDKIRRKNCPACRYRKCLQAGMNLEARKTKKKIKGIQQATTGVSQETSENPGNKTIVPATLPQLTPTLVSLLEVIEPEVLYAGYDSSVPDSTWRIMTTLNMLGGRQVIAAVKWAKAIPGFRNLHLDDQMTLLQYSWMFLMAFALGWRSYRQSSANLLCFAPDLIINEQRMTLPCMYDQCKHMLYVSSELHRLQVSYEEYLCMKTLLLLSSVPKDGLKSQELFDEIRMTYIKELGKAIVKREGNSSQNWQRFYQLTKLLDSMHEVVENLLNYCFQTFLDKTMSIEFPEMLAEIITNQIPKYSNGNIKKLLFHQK
In short: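 Titration series, up to 92 uM, applied to GRE-bla HeLa cells for 18 h at 37 C. Detection by CCF4 FRET substrate after 2 h at RT.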

[3] = Viability counterscreen for antagonist of constitutive androstane receptor (CAR) against the NCATS DSHEA and TCM libraries (AID 1794837);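 also: compound exposure lasted 24 h before viability reading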
In short: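 HepG2-CYP2B6-hCAR cells, 2,500/well, were exposed 24 hr at 37C to substances together with 48 uM CITCO (final). Viability was read as CellTiter-Fluor fluorescence (Ex/Em 405/540 nm) after 1 hr.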

[4] = Viability counterscreen for agonist of constitutive androstane receptor (CAR) against the NCATS DSHEA and TCM libraries (AID 1794838);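 also: HepG2 cells with CYP2B6 reporter and hCAR plus 0.75 µM PK11195 antagonist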
In short: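 HepG2-CYP2B6-hCAR cells (2,500/well) treated 24 h at 37C with compounds plus 0.75 uM PK11195; viability read by CellTiter-Fluor fluorescence, Ex/Em 405/540 nm.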

[5] = HepG2 viability counterscreen (readout 2: ATP content) against the NCATS DSHEA and TCM libraries (AID 1794840)
In short: (§1)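 HepG2 cells, 1,000/well, attached ~4 h, then exposed ~24 h at 37C to substances. Protease activity read by fluorescence of 25 uM GF-AFC (Ex/Em 380/510 nm) after 30 min; ATP then by CellTiter-Glo luminescence.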

[6] = HepG2 viability counterscreen (readout 1: protease activity) against the NCATS DSHEA and TCM libraries (AID 1794841);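 also: cells exposed to compounds for about 24 h before the protease read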
In short: as §1

[7] = KB-3-1 P-gp reporter qHTS against the NCATS DSHEA and TCM libraries (AID 1919975)
In short: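 Parental KB-3-1 cells, 500 cells/well, in DMEM with 10% FBS, exposed 72 h at 37 C to compounds in concentration-response. Viability read by CellTiter-Glo luminescence after 30 min at room temperature.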

[8] = KB-8-5-11 P-gp reporter qHTS against the NCATS DSHEA and TCM libraries (AID 1919977)
In short: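 P-gp-overexpressing KB-8-5-11 cells were screened in colchicine-free medium at 500 cells/well, as a titration series. Cells were exposed for 72 h at 37C. Viability was read by CellTiter-Glo luminescence after 30 min at room temperature.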

[9] = qHTS Counterscreen for compound interference against the NCATS DSHEA and TCM libraries (AID 1919978); settings: firefly luciferase detection reagent interference, luminescence;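 also: compounds preincubated with 1 µM D-luciferin or buffer before detection reagent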
In short: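 Firefly luciferase detection reagent was added after compounds (19.5 nM–39.8 uM final) had been incubated 15 min at room temperature with 1 uM D-luciferin or with 100 mM phosphate buffer alone. Luminescence was read after 30 min at room temperature.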

[10] = Dual reporter qHTS for agonist of Pregnane X Receptor (hPXR) against the NCATS DSHEA and TCM libraries: Fluorescence readout (AID 1920058)
In short: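 Fluorescence read-out for cell viability: CellTiter-Fluor, 1 h at 37 °C, Ex/Em 405/540 nm. This followed ~24 h treatment of hPXR-Luc HepG2 cells with substances in agonist mode.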

[11] = Cell Viability - LYMP2-001 (AID 921); also: series mostly up to about 92 µM; nearly all actives have a fitted effect of over 70% in size
In short: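 Human lymphoblastoid LYMP2-001 cells, 2500 per well, in complete medium, treated 24 h at 37 C. Viability from cellular ATP by CellTiter-Glo luminescence; AC50 from Hill-equation fits of qHTS concentration-response.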

[12] = target: Bile acid receptor (Homo sapiens) (UniProt Q96RI1); assay: qHTS assay for small molecule antagonists of farnesoid X receptor signaling (AID 588526; calls by dose curve)
Bile acid receptor (Homo sapiens), sequence (Q96RI1 whole entry, looked up): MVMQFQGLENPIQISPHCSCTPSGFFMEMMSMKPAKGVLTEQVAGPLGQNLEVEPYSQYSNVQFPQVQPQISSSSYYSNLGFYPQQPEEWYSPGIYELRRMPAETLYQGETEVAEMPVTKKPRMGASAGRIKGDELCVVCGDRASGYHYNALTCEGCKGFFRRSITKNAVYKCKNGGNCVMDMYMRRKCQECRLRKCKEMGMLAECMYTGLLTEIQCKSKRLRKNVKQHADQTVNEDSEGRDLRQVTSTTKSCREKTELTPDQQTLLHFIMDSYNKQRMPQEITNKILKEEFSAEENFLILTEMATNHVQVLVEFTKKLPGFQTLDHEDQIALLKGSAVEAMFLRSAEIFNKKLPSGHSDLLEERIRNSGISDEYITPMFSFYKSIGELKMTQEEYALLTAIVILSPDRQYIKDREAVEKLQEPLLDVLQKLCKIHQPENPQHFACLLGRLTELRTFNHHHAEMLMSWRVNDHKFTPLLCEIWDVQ
In short: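 Concentration-response titrations were fitted to the Hill equation for half-maximal inhibition and maximal response, with data normalised to 50 uM chenodeoxycholic acid and DMSO control wells. Cells: FXR-UAS-bla HEK293T, dialyzed FBS.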

[13] = target: Bile acid receptor (Homo sapiens) (UniProt Q96RI1); assay: qHTS assay for small molecule agonists of farnesoid X receptor signaling (AID 588527; calls by dose curve; also: series mostly up to about 77 µM); settings: HEK293T FXR-UAS-bla, beta-lactamase ratio, 16 h; stronger effect = higher value
In short: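 Quantitative HTS used FXR-UAS-bla HEK293T cells with 16 h compound incubation at 37 C. EC50 values came from concentration-response curves normalized to chenodeoxycholic acid.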

[14] = Cell Viability - LYMP1-003 - Assay at 24 hr (AID 963)
In short: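 CellTiter-Glo luminescence (intracellular ATP) read after 24 hr, 37 C compound exposure of 2500 LYMP1-003 human lymphoblastoid cells/well in complete medium; qHTS concentration series; AC50 via standard Hill equation.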

[15] = Cell Viability - LYMP2-022 (AID 987); also: nearly all actives have a fitted effect of over 55% in size
In short: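 Luminescent ATP read-out (CellTiter-Glo, 30 min, RT) after 24 hr, 37 C compound exposure of 2500 human lymphoblastoid cells/well in complete medium. Cytotoxicity taken as concentration-dependent ATP loss; AC50 from standard Hill equation.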

[16] = target: Estrogen receptor (Homo sapiens) (UniProt P03372); assay: qHTS assay for small molecule agonists of estrogen receptor alpha signaling (AID 588514; calls by dose curve; also: nearly all actives have a fitted effect of over 70% in size; also: potency is read from the fitted curve at half-maximal effect)
Estrogen receptor (Homo sapiens), sequence (P03372 whole entry, looked up): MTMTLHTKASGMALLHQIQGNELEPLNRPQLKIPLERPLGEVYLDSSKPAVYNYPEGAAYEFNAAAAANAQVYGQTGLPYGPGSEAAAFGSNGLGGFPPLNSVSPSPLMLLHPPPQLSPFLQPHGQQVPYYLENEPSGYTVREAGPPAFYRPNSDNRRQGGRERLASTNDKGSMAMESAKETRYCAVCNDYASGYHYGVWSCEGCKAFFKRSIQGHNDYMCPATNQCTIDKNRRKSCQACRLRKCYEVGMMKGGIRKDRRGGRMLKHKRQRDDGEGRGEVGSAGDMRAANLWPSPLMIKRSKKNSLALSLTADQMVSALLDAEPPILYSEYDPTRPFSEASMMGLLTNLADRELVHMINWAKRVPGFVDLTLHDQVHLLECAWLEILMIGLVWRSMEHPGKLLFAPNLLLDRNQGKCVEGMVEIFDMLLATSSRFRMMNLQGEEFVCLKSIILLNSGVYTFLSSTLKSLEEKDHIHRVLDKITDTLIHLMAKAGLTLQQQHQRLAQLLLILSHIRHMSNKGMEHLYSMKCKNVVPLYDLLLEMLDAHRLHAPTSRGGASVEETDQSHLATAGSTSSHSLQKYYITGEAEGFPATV
In short: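 Read-out: CCF4 fluorescence from a beta-lactamase reporter in ER-alpha-UAS-bla HEK 293 cells after 18 hrs of compound exposure at 37 C. Normalized to 20 nM 17-beta-estradiol (100%) and DMSO (0%).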

[17] = qHTS assay for small molecule antagonists of peroxisome proliferator-activated receptor delta signaling (AID 588535); settings: HEK293T PPARd-UAS-bla, beta-lactamase FRET ratio, 18 h; 460 nm channel;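 also: cells co-treated with a PPAR-delta agonist as stimulator during compound exposure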
In short: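 Compounds tested in titration on PPAR-delta-UAS-bla HEK293T cells grown in charcoal/dextran-stripped serum (2%); beta-lactamase activity read via CCF4 emission at 460 and 530 nm.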

[18] = qHTS Assay for Identification of Small Molecule Agonists for Hypoxia Response Element Signaling Pathway (AID 914; active = well fitted activation curve with a large enough effect in the signal ratio, with a control signal flat, not every such curve was filed as active; the % refers to the signal ratio); settings: ME-180 (cervical carcinoma) HRE-bla reporter, beta-lactamase ratio, CoCl2, 17 h; activation: stronger effect = higher value
In short: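 HRE-bla ME-180 cells with beta-lactamase reporter under hypoxia response element, compounds with EC50 CoCl2 for 17 hours at 37 C. CCF4 substrate, 460nm/530nm emission ratio gave %Activity; AC50 from titration series.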

[19] = S16 Schwann cell PMP22 intronic element firefly luciferase assay (AID 624032); also: series mostly up to about 58 µM; nearly all actives have a fitted effect of over 30% in size
In short: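 Rat S16 Schwann cells stably carrying a PMP22 intronic element-driven Fluc reporter were seeded overnight, then exposed to compounds for 24 h at 37 °C. Luminescence was normalized to PTC124 (positive control) and DMSO (0% activity).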

[20] = target: Muscarinic acetylcholine receptor M1 (Rattus norvegicus) (UniProt P08482); assay: qHTS Assay for Antagonists of Acetylcholine Muscarinic M1 Receptor: Measurement of IP-One Response (AID 944); also: nearly all actives have a fitted effect of over 75% in size
Muscarinic acetylcholine receptor M1 (Rattus norvegicus), sequence (P08482 whole entry, looked up): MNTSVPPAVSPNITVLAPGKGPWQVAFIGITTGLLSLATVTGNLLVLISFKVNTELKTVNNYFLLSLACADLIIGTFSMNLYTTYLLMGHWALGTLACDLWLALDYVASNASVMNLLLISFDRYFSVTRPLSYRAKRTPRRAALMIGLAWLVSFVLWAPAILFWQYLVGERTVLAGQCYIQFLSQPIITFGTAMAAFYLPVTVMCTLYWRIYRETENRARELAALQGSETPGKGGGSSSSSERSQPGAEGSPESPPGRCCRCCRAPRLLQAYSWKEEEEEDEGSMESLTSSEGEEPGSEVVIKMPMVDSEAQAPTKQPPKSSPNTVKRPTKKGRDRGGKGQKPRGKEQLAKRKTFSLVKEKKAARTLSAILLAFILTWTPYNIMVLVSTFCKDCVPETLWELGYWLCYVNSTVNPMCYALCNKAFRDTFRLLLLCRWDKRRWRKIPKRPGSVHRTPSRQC
In short: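 Read-out: HTRF competition between d2-IP1 and Eu-cryptate anti-IP1 antibody, emission 620 and 665 nm. Stimulus was carbachol, EC80 (200 nM), for 30 min in M1-CHO cells (rat receptor), after 10 min compound pre-treatment.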

## C[C@]12CC[C@H](O)CC1=CCC1C2CC[C@]2(C)C(=O)CC[C@@H]12 (some centres not stated)
[1]
  outcome: inactive

## CCOCN(C(=O)CCl)c1c(C)cccc1CC
[2]
  activation: 5.28% (inactive) and 1.08% (inactive)

## COc1ccc2c(c1O)-c1c(OC)c(OC)cc3c1[C@H](C2)N(C)CC3
[1]
  outcome: inactive
[3]
  outcome: inactive
[4]
  outcome: inactive
[5]
  outcome: inactive
[6]
  outcome: inactive
[7]
  outcome: inactive
[8]
  Potency: inactive
[9]
  max response: 1.18% (inactive)
[10]
  outcome: inactive

## C=CCc1ccc2c(c1)OCO2
[11]
  Potency: inactive
[3]
  outcome: inactive
[4]
  outcome: inactive
[5]
  outcome: inactive
[6]
  outcome: inactive
[7]
  outcome: inactive
[8]
  Potency: inactive
[9]
  max response: 0.591% (inactive)
[10]
  outcome: inactive

## CCc1cccc(CC)c1N(COC)C(=O)CCl
[12]
  outcome: inactive
[13]
  activation: -2.1% (inactive)

## ClC(Cl)=C(c1ccc(Cl)cc1)c1ccc(Cl)cc1
[14]
  Potency: inactive
[15]
  Potency: inactive
[16]
  Potency: inactive
[12]
  outcome: inactive
[13]
  activation: -9.46% (inactive)
[17]
  max response: 6.36% and 34.1%

## C/C=C/c1ccc2c(c1)OCO2
[14]
  Potency: inactive
[15]
  Potency: inactive
[1]
  outcome: inactive

## CNC(=O)O/N=C/C(C)(C)SC
[14]
  Potency: inactive
[16]
  Potency: inactive
[12]
  outcome: inactive
[13]
  activation: 1.35% (inactive) and 5.69% (inactive) and 1.03% (inactive)
[17]
  max response: -48.7% and -22%

## O=C(O)COc1ccc(Cl)cc1Cl
[11]
  Potency: inactive
[14]
  Potency: inactive
[15]
  Potency: inactive
[2]
  activation: -2.35% (inactive) [middle of 4 runs]

## CCNc1nc(Cl)nc(NC(C)C)n1
[16]
  Potency: inactive
[2]
  activation: -2.38% (inactive) and -6.25% (inactive)

## ClC1=C(Cl)C2(Cl)C3C(Cl)C=CC3C1(Cl)C2(Cl)Cl (configuration not stated)
[17]
  max response: -19.5%

## COc1cc2c(cc1O)CC1c3c(cc(O)c(OC)c3-2)CCN1C (configuration not stated)
[1]
  outcome: inactive
[3]
  outcome: inactive
[4]
  outcome: inactive
[5]
  outcome: inactive
[6]
  outcome: inactive
[7]
  outcome: inactive
[8]
  Potency: inactive
[9]
  max response: 0.642% (inactive)
[10]
  outcome: inactive

## COP(=S)(OC)Oc1ccc([N+](=O)[O-])cc1
[11]
  Potency: inactive
[14]
  Potency: inactive
[16]
  Potency: inactive
[12]
  outcome: inactive
[13]
  activation: 0.0258% (inactive) and 2.38% (inactive)
[17]
  max response: -15.9%

## C=CCc1ccc(OC)cc1
[15]
  Potency: inactive
[17]
  max response: -9.08%

## O=S1OCC2C(CO1)C1(Cl)C(Cl)=C(Cl)C2(Cl)C1(Cl)Cl (configuration not stated)
[16]
  Potency: 1410 nM (active)
[13]
  activation: 2.02% (inactive)

## COC(=O)NC(=S)Nc1ccccc1NC(=S)NC(=O)OC
[11]
  Potency: inactive
[14]
  Potency: inactive
[15]
  Potency: inactive
[16]
  Potency: inactive
[12]
  outcome: inactive
[13]
  activation: 1.1% (inactive) and -0.86% (inactive)
[17]
  max response: -30.4% and 40.5%

## c1ccc(N=Nc2ccccc2)cc1
[11]
  Potency: inactive
[15]
  Potency: inactive

## CC(C)CN1CC2(CCN(C(=O)Oc3ccccc3)CC2)C1
[18]
  activation: -12.9% (inactive)

## CC(C)c1c(CN(C)[C@@H](C)Cc2ccccc2)n(C)n(-c2ccccc2)c1=O
[19]
  Potency: inactive

## C[C@@]12CC[C@H]3[C@@H](CC[C@@H]4C[C@H]5S[C@H]5C[C@]43C)[C@H]1CC[C@H]2O
[18]
  activation: 1.68% (inactive)

## C[C@H]1CN(C2CCC(C#N)(c3ccc(F)cc3)CC2)CC[C@@]1(C(=O)O)c1ccccc1 (some centres not stated)
[19]
  Potency: inactive

## NC[C@H](O)c1ccc(O)cc1
[20]
  Potency: inactive

## CC[C@@H]1[C@@H]2C[C@H]3[C@H]4N(C)c5ccccc5[C@@]45C[C@@H]([C@@H]2[C@@H]5O)N3[C@H]1O
[19]
  Potency: inactive

## c1cnc(N2CCCC3(CCNCC3)C2)nc1
[18]
  activation: 6.96% (inactive)

## CC1=C2[C@@H]3OC(=O)[C@@H](C)[C@@H]3CC[C@]2(C)C=CC1=O
[19]
  Potency: inactive

## COc1ccc(NC(=O)N2CCC3(CC2)CCN(C(=O)Oc2ccccc2)CC3)cc1
[18]
  activation: -18.1% (inactive)

## COc1ccc(OC)c([C@H](O)[C@H](C)N)c1
[20]
  Potency: inactive

## COc1ccc2c(c1OC)C(=O)O[C@H]2[C@H]1c2cc3c(cc2CCN1C)OCO3
[20]
  Potency: inactive

## CC(=O)OCC(=O)[C@@H]1CC[C@H]2[C@H]3CC[C@H]4C[C@@H](O)CC[C@]4(C)[C@@H]3C(=O)C[C@@]12C
[19]
  Potency: inactive

## C#CCN(C)[C@@H](C)Cc1ccccc1
[20]
  Potency: inactive

## CS(=N)(=O)CC[C@@H](N)C(=O)O (some centres not stated)
[20]
  Potency: inactive

## CC(C)[C@@]1(NC(=O)[C@@H]2C[C@H]3c4cccc5[nH]cc(c45)C[C@@H]3N(C)C2)O[C@]2(O)[C@H]3CCCN3C(=O)CN2C1=O
[18]
  activation: 9.33% (inactive)

## CN1CC[C@]2(C)c3cc(O)ccc3N(C)[C@@H]12
[20]
  Potency: inactive
